Results as given in PubChem BioAssay (Tox21).
Where “and” joins values, the source holds several entries; their conditions need not be identical. Equal entries are not always repeated. Results filed as inconclusive are left out. Unmarked numbers belong to inactive results. Calls of active or inactive are those of the source. Calls follow the shape of the dose curve; as a rule, active = well fitted cell-killing curve with a large enough effect in the repeat runs; inconclusive = weak or mixed curves, or effect the other way; inactive = flat fitted curve, though single readings scatter.

Test: cAMP Responsive Elements (CRE) small molecule agonists, cell-based qHTS assay: qHTS cell viability counter screen (AID 2060914); also: nearly all actives have a fitted effect of over 50% in size
Details: CRE-bla HEK293T viability, CellTiter-Glo luminescence, 5 h; series mostly up to 92.4 µM; activity change, negative = cytotoxicity: at the top concentration
Method in brief: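 In the same wells as the reporter read, viability of CRE-bla HEK 293T cells was quantified by CellTiter-Glo luminescence after a 3 h compound exposure.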
% is scaled to controls: 0 for no effect and ±100 for the full control effect; potency is read from the fitted curve at half-maximal effect.

Going from `OC(c1ccccc1)(c1ccccc1)C1CCNCC1` to `CCOC(=O)c1cncn1C(C)c1ccccc1` (stereo not given), the “activity change, negative = cytotoxicity” value rises from -8.43% [at 42.5 µM] to 2.54% [at 42.5 µM].

First: N[C@@H](Cc1ccc(Oc2cc(I)c(O)c(I)c2)c(I)c1)C(=O)O
Second: CN1CCN(C(=O)O[C@H]2c3nccnc3C(=O)N2c2ccc(Cl)cn2)CC1
The “activity change, negative = cytotoxicity” value of the first is higher: 16.2% [at 42.5 µM] for the first, -19.5% [at 42.5 µM] for the second.

Compared with `CCCOCC(=Nc1ccc(Cl)cc1C(F)(F)F)n1ccnc1`, `CCCC(Cn1cncn1)c1ccc(Cl)cc1Cl` (stereo not given) is higher in “activity change, negative = cytotoxicity” value: -18.3% for the first, -3.94% for the second.

Going from `COc1cccc(C=O)c1` to `COC(=O)C(C)N(C(=O)c1ccco1)c1c(C)cccc1C` (stereo not given), the “activity change, negative = cytotoxicity” value falls from 0.656% to 0.499%.

Compared with `CC(=O)[O-].[Tl+]`, `CO/N=C(\C(=O)OC)c1ccccc1CO/N=C(\C)c1cccc(C(F)(F)F)c1` is lower in “activity change, negative = cytotoxicity” value: 4.17% for the first, -20.1% for the second.

Compared with `CCCCP(CCCC)CCCC`, `CCCCCCCCSC(=O)Oc1cc(Cl)nnc1-c1ccccc1` is higher in “activity change, negative = cytotoxicity” value: 1.19% for the first, 5.48% for the second.

First: N#C/C=C/C#N
Second: Cc1ccc(-c2c(Cl)nc(C#N)n2S(=O)(=O)N(C)C)cc1
The “activity change, negative = cytotoxicity” value of the first is higher: 0.748% for the first, -7.66% for the second.

First: CN1CCc2cc3c(cc2C1O)OCO3 (stereo not given)
Second: Cc1ccccc1CO[C@@H]1C[C@@]2(C(C)C)CC[C@]1(C)O2
The “activity change, negative = cytotoxicity” value of the first is higher: -9.41% for the first, -17% for the second.

First: CCCCc1ccc(O)cc1
Second: BrCc1ccc(Br)cc1
The “activity change, negative = cytotoxicity” value of the first is lower: -9.01% for the first, -4.3% for the second.

Compared with `CCCN(CCC)CCc1c[nH]c2ccccc12`, `CCOP(=S)(OCC)SC(CCl)N1C(=O)c2ccccc2C1=O` (stereo not given) is lower in “activity change, negative = cytotoxicity” value: -2.15% for the first, -7.05% for the second.

Compared with `Oc1c(Br)c(Br)c(Br)c(Br)c1Br`, `Cc1ncc(C[n+]2csc(CCO)c2C)c(N)n1` is lower in “activity change, negative = cytotoxicity” value: -3.01% for the first, -8.29% for the second.

Compared with `Cn1[nH]nnc1=S`, `Cc1cc(C2CC2)nc(Nc2ccccc2)n1` is lower in “activity change, negative = cytotoxicity” value: 2.65% for the first, -29.4% for the second.

Compared with `O=C(N[C@H](c1ccccc1)[C@@H]1CN2CCC1CC2)c1c(Cl)ccc(C(F)(F)F)c1Cl`, `OCC(c1ccc(Cl)cc1)c1ccc(Cl)cc1` is lower in “activity change, negative = cytotoxicity” value: 12.8% for the first, -18.9% for the second.

Compared with `CSC(=O)c1c(C(F)F)nc(C(F)(F)F)c(C(=O)SC)c1CC(C)C`, `NC1CCC(CC2CCC(N)CC2)CC1` (stereo not given) is higher in “activity change, negative = cytotoxicity” value: -10.5% for the first, 16.9% for the second.

In the case of `N#Cc1c(Cl)c(Cl)c(Cl)c(C#N)c1Cl`, the Potency is reported as “inactive”.
With `C1CN2CCN1CC2` the Potency was “inactive”.
For `Nc1ccc([N+](=O)[O-])cc1`, the Potency was 6.11 µM (active).
In the case of `CNC(=O)O/N=C/C(C)(C)S(C)(=O)=O`, the Potency is reported as “inactive”.
With `CCCOC(=O)c1ccccc1C(=O)OCCC` the Potency was “inactive”.
In the case of `Cc1ccccc1[N+](=O)[O-]`, the Potency is reported as “inactive”.
In the case of `CC(C)COC(=O)c1ccccc1C(=O)OCC(C)C`, the Potency is reported as “inactive”.
In the case of `CCCCCCCC[N+](C)(CCCCCCCC)CCCCCCCC`, the Potency is reported as 19.3 µM (active) and 30.6 µM (active).
For `Nc1cc(Cl)cc(C(=O)O)c1Cl`, the Potency was “inactive”.
In the case of `Clc1cccc(Cl)c1Cl`, the Potency is reported as “inactive”.
In the case of `C[C@]12CC[C@H](O)CC1=CC[C@@H]1[C@@H]2CC[C@]2(C)C(=O)CC[C@@H]12`, the Potency is reported as “inactive”.
For `COC(=O)N(OC)c1ccccc1COc1ccn(-c2ccc(Cl)cc2)n1`, the Potency was 5.45 µM (active).
